Data as given in PubChem BioAssay (Tox21).
Results filed as inconclusive are left out. Active and inactive are the calls of the source. Unless noted, calls come from the whole dose curve; as a rule, active = well fitted curve in the direction sought with a large enough effect in the repeat runs; inconclusive = weak or mixed curves; inactive = no such curve, though single readings can be large; an effect the other way counts as inactive or inconclusive.

Columns and labels:
[1] = qHTS assay to identify small molecule antagonists of the thyroid receptor (TR) signaling pathway - cell viability counter screen (AID 743064); note: nearly all actives have a fitted effect of over 50% in size; note: potency is the fitted concentration of half-maximal effect
Summary of the method: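 In-well cytotoxicity read by CellTiter-Fluor (30 min, 37 C) following 23.5 h exposure of GH3 cells bearing a TRE-luciferase sensor. Compounds were added alongside 1 nM (final) T3 to drive TR transactivation.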

[2] = qHTS assay to identify small molecule antagonists of the thyroid receptor (TR) signaling pathway (AID 743065); note: nearly all actives have a fitted effect of over 55% in size; note: potency is the fitted concentration of half-maximal effect
Summary of the method: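 GH3.TRE-Luc rat pituitary cells carrying two TR response elements driving luciferase were plated for 4 h, given compound plus 1 nM T3 (final), and incubated 23.5 h at 37 C. ONE-Glo luminescence measured reporter inhibition; CellTiter-Fluor fluorescence tracked cytotoxicity.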

[3] = tested on: thyroid hormone receptor (rat, GH3 cells); experiment: qHTS assay to identify small molecule agonists of the thyroid receptor (TR) signaling pathway (AID 743066; calls by dose curve; note: potency is the fitted concentration of half-maximal effect)
[4] = qHTS assay to identify small molecule antagonists of the estrogen receptor alpha (ER-alpha) signaling pathway using the BG1 cell line - cell viability counter screen (AID 743081);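 note: compound given together with 17beta-estradiol as the ER stimulus; series mostly up to about 70 µM; nearly all actives have a fitted effect of over 45% in size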
[5] = qHTS assay to identify small molecule antagonists of the estrogen receptor alpha (ER-alpha) signaling pathway - cell viability counter screen (AID 743074; calls by dose curve;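 note: HEK293 cells carrying ER-alpha-UAS-bla reporter stimulated with 17beta-estradiol; nearly all actives have a fitted effect of over 45% in size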)
[6] = target: Estrogen receptor (Homo sapiens) (UniProt P03372); experiment: qHTS assay to identify small molecule agonists of the estrogen receptor alpha (ER-alpha) signaling pathway (AID 743075; calls by dose curve;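 note: HEK293 GripTite cells with ER-alpha and UAS-driven beta-lactamase reporter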)
[7] = target: Estrogen receptor (Homo sapiens) (UniProt P03372); experiment: qHTS assay to identify small molecule agonists of the estrogen receptor alpha (ER-alpha) signaling pathway using the BG1 cell line (AID 743079); note: nearly all actives have a fitted effect of over 20% in size; note: potency is the fitted concentration of half-maximal effect
[8] = target: Aromatase (Homo sapiens) (UniProt P11511); experiment: qHTS assay to identify aromatase inhibitors (AID 743083); note: nearly all actives have a fitted effect of over 55% in size; note: potency is the fitted concentration of half-maximal effect
[9] = target: Estrogen receptor (Homo sapiens) (UniProt P03372); experiment: qHTS assay to identify small molecule antagonists of the estrogen receptor alpha (ER-alpha) signaling pathway (AID 743069; active = well fitted curve in the direction sought with a large enough effect in the signal ratio in the repeat runs, not every such curve was filed as active; the % refers to the signal ratio)
Summary of the method: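 Estradiol-stimulated ER-alpha-UAS-bla HEK293 cells, 18 hr compound exposure at 37C. LiveBLAzer B/G substrate, 2 hr RT, fluorescence read.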

[10] = qHTS assay to identify small molecule antagonists of the estrogen receptor alpha (ER-alpha) signaling pathway using the BG1 cell line (AID 743080; calls by dose curve;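 note: BG1 cells stimulated with 17beta-estradiol alongside compound; series mostly up to about 70 µM; nearly all actives have a fitted effect of over 25% in size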)
Summary of the method: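 Endogenous full-length ER-alpha in BG1-Luc-4E2 cells drives a stably integrated 4×ERE luciferase gene; compounds were tested against 17beta-estradiol over 21.5 h, with luminescence and multiplexed viability fluorescence recorded.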

Measured: Potency

Sequence of Aromatase (Homo sapiens) (P11511 whole entry, looked up): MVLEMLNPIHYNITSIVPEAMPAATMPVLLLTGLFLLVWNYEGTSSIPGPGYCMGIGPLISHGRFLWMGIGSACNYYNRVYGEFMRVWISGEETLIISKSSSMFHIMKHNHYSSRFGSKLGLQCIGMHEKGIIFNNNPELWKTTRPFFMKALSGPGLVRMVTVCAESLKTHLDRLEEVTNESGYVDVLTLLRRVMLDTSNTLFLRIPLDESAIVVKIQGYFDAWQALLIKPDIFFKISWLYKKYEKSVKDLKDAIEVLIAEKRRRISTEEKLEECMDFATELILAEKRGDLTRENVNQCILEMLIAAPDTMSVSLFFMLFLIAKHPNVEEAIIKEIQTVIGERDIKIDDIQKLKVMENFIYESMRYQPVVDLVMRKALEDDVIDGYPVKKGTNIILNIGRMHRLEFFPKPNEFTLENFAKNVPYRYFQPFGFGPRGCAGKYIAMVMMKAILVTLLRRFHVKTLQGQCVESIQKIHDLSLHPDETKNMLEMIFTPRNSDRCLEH
Sequence of Estrogen receptor (Homo sapiens) (P03372 whole entry, looked up): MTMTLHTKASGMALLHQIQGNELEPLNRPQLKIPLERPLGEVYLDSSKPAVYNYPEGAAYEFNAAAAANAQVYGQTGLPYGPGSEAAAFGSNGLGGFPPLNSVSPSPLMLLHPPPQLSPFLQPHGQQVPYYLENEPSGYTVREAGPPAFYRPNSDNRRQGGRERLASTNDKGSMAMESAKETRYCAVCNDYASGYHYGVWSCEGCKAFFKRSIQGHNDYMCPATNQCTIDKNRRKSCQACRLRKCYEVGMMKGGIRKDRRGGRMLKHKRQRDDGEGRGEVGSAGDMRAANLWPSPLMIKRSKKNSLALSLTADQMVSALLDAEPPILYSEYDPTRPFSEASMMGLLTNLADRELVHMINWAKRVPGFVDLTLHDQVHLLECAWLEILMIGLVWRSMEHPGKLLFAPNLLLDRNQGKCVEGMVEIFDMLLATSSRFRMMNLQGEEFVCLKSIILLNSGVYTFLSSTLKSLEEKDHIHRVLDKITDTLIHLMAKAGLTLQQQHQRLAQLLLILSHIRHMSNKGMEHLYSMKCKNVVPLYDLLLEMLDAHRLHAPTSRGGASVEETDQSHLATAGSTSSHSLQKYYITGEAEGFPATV

CCCCCCCCCCCCCCC
inactive: [1] | [2] | [3] | [4]

CC(O)CN(CCCN(C)C)CCCN(C)C (stereo not drawn)
inactive: [1] | [2] | [3] | [4]

COC(=O)C1=C(C)NC(C)=C(C(=O)OCC(C)=O)C1c1ccccc1[N+](=O)[O-] (stereo not drawn)
inactive: [5] | [6] | [7]
active: [1] 8.41 µM | [2] 7.5 µM | [8] 26.6 µM

c1cc(CN2CCCCC2)cc(OCCCNc2nc3ccccc3s2)c1
inactive: [9] | [6] | [4]
active: [1] 11.9 µM | [2] 23.7 µM

C=CC(=O)N1CCOCC1
inactive: [1] | [2] | [3] | [5] | [4] | [8]

Oc1ccc2c(c1)OC[C@@H](N1CCC(O)(c3ccc(F)cc3)CC1)[C@H]2O
active: [7] 9.44 µM
inactive: [1] | [2] | [5] | [6] | [4] | [8]

Cc1nc(-c2ccc(OCC(C)C)c(C#N)c2)sc1C(=O)O
active: [2] 13.3 µM
inactive: [1] | [3] | [6] | [4] | [8]

COc1cc(C)cc(O)c1
inactive: [1] | [2] | [3] | [5] | [4] | [8]

C1=C\CC/C=C\CC/C=C\CC/1
inactive: [1] | [2] | [3] | [5] | [4] | [8]

CCCCC1CCCCC(=O)O1 (stereo not drawn)
inactive: [1] | [2] | [9] | [5] | [6] | [7] | [10] | [4] | [8]

COC(C(=O)O)c1ccccc1 (stereo not drawn)
inactive: [1] | [2] | [3] | [4] | [8]

CCN1CCCC1CNC(=O)c1cc(S(N)(=O)=O)ccc1OC (stereo not drawn)
inactive: [1] | [2] | [3] | [5] | [4] | [8]

NC(CS)C(=O)O (stereo not drawn)
inactive: [1] | [2] | [3] | [5] | [8]

CCC(=O)/C=C/c1ccc(OC)cc1
inactive: [1] | [3] | [9] | [6] | [7] | [4] | [8]

COc1cc(CCC(C)=O)ccc1O
inactive: [1] | [2] | [3] | [5] | [4] | [8]

C#CC(C)(O)CC(C)C (stereo not drawn)
inactive: [1] | [2] | [3] | [5] | [4] | [8]

CCCc1ccccc1O
inactive: [1] | [2] | [3] | [5] | [4] | [8]

COc1cccc(OC)c1
inactive: [1] | [2] | [3] | [5] | [4] | [8]

CC(C=O)Cc1ccc(C(C)C)cc1 (stereo not drawn)
inactive: [1] | [2] | [3] | [5] | [4] | [8]

OCC(O)[C@@H](O)[C@H](O)[C@H](O)CO[C@H]1O[C@H](CO)[C@@H](O)[C@H](O)[C@H]1O (stereo partly drawn)
inactive: [1] | [2] | [3] | [5] | [4] | [8]

NS(=O)(=O)c1cc2c(cc1C(F)(F)F)NC(Cc1ccccc1)NS2(=O)=O (stereo not drawn)
inactive: [1] | [2] | [3] | [5] | [4] | [8]

CC(CCO)CCCC(C)(C)O (stereo not drawn)
inactive: [1] | [2] | [5] | [4] | [8]
active: [3] 27.3 µM

O=C(O)/C=C/c1ccc(Cn2ccnc2)cc1
inactive: [1] | [5] | [4] | [8]

CCO[Si](C)(OCC)OCC
inactive: [2] | [3] | [9] | [5] | [6] | [7] | [10] | [4] | [8]

CC(C)(C)N(CCO)CCO
inactive: [2] | [3] | [9] | [5] | [6] | [7] | [4] | [8]

CC1=CCC2C(C1)C2(C)C (stereo not drawn)
inactive: [2] | [3] | [9] | [5] | [6] | [7] | [10] | [4] | [8]

Cc1ccccc1Br
inactive: [1] | [5] | [4] | [8]

CCCCCCC(CCCCCCCCCCC(=O)OCC(COC(C)=O)OC(C)=O)OC(C)=O (stereo not drawn)
inactive: [2] | [3] | [9] | [5] | [6] | [7] | [4] | [8]

OCC(CO)(CO)COCC(CO)(CO)CO
inactive: [2] | [3] | [9] | [5] | [6] | [7] | [4] | [8]

Nc1cc(N)cc(C(=O)O)c1
inactive: [2] | [3] | [9] | [5] | [6] | [7] | [10] | [4] | [8]

CCO[Si](CCCN=C=O)(OCC)OCC
inactive: [2] | [3] | [9] | [6] | [7] | [4] | [8]

CCCCCCC(=O)OCC
inactive: [2] | [3] | [9] | [5] | [6] | [10] | [4] | [8]

C/C=C1\C(=O)C[C@H]2[C@@H]3CCC4=CC(=O)CC[C@]4(C)[C@H]3CC[C@]12C
inactive: [3] | [5] | [6] | [4] | [8]
active: [2] 30 µM

CCCCCCOC(=O)CC(CC(=O)OCCCCCC)(OC(=O)CCC)C(=O)OCCCCCC
inactive: [2] | [3] | [9] | [5] | [6] | [7] | [4] | [8]

CNc1ncnc2nc[nH]c12
inactive: [2] | [3] | [9] | [5] | [6] | [7] | [10] | [4] | [8]

Nc1nc(F)nc2c1ncn2[C@@H]1O[C@H](CO)[C@@H](O)[C@@H]1O
inactive: [3] | [9] | [5] | [6] | [7] | [10] | [4] | [8]
active: [2] 18.8 µM

CCCCCCCCCCCCCCCCCCOCC(O)CO (stereo not drawn)
inactive: [1] | [5] | [7] | [4] | [8]

O=S(=O)(c1cccc2cnccc12)N1CCCNCC1
inactive: [2] | [3] | [9] | [5] | [6] | [4]
active: [8] 13.3 µM

CC(C)COC(=O)c1ccccc1O
inactive: [2] | [3] | [9] | [5] | [6] | [7] | [10] | [4]

COc1nc(C)nc(N)n1
inactive: [2] | [3] | [9] | [5] | [6] | [10] | [4] | [8]

CCc1cc(S(=O)(=O)O)c2cc(C(C)C)cccc1-2
inactive: [2] | [3] | [9] | [6] | [7] | [10] | [4] | [8]

CCOC(=O)Cn1c(=O)sc2cccc(Cl)c21
inactive: [2] | [3] | [5] | [6] | [7] | [10] | [4] | [8]

CCCCNc1ccccc1
inactive: [2] | [3] | [9] | [5] | [6] | [7] | [10] | [4] | [8]

c1ccc(CCCc2ccccn2)cc1
inactive: [2] | [3] | [9] | [5] | [6] | [4] | [8]

O=[N+]([O-])c1ccc(CCO)cc1
inactive: [2] | [3] | [9] | [5] | [6] | [7] | [4] | [8]

CC(C)(O)C(=O)c1ccc(OCCO)cc1
inactive: [2] | [3] | [9] | [6] | [7] | [4] | [8]

c1ccc2cnncc2c1
inactive: [2] | [3] | [9] | [5] | [6] | [7] | [4] | [8]

CC(=O)NC(Cc1ccccc1)C(=O)O (stereo not drawn)
inactive: [2] | [3] | [9] | [5] | [6] | [7] | [10] | [4] | [8]

CCC(C)(C)C1CCC(OC)CC1 (stereo not drawn)
inactive: [2] | [3] | [9] | [5] | [6] | [7] | [10] | [4] | [8]

CN1[C@@H]2CC[C@H]1CC(NC(=O)n1c(=O)[nH]c3ccccc31)C2 (stereo partly drawn)
inactive: [1] | [9] | [5] | [6] | [7] | [4] | [8]

OCc1ccccn1
inactive: [2] | [3] | [5] | [6] | [7] | [4] | [8]

CCN(CC)S(=O)(=O)c1ccc(C(=O)O)cc1
inactive: [2] | [3] | [9] | [5] | [6] | [7] | [4] | [8]

CCCCOCC(C)OCC(C)O (stereo not drawn)
inactive: [2] | [3] | [9] | [5] | [6] | [7] | [10] | [4] | [8]

COc1ccc(COC=O)cc1
inactive: [2] | [3] | [9] | [5] | [6] | [7] | [10] | [4] | [8]

CC1(C)SC(C)(C)SC(C)(C)S1
inactive: [2] | [3] | [9] | [5] | [6] | [7] | [10] | [4] | [8]

Nc1ccn(C2CO[C@H](CO)O2)c(=O)n1 (stereo partly drawn)
inactive: [2] | [3] | [9] | [5] | [6] | [7] | [4] | [8]

Nc1cc(C(Cl)=C(Cl)Cl)c(S(N)(=O)=O)cc1S(N)(=O)=O
inactive: [2] | [3] | [9] | [5] | [6] | [7] | [10] | [4] | [8]

CC(=O)OC(C)(C)C
inactive: [2] | [3] | [9] | [5] | [6] | [7] | [10] | [4] | [8]

Cn1ccc2cc3c(cc21)CCN3C(=O)Nc1cccnc1
inactive: [2] | [3] | [5] | [4] | [8]
active: [7] 5.31 µM
